# Source: PubChem BioAssay (several laboratories)
# rCAG RNA binder: r(CAG) repeat RNA binding | inhibition, % at 3 µM | 1.3% of 370,000 active | TO-PRO-1 dye displacement fluorescence;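 active = inhibition above the plate cutoff, the mean of all test compounds on that plate plus 3 SD, cut at about 35% in these data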;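 also: 0% = DMSO alone and 100% = 100 µM mitoxantrone as full dye displacement; higher means more dye released from RNA so lower well fluorescence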
# MPTP inh: inhibitors of mitochondrial permeability transition pore | isolated mouse mitochondria, Ca2+ swelling absorbance, 30 min | inhibition, % at 10 µM | 1.4% of 360,000 active;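 active = inhibition of 50% or more, scaled per plate between neutral and stimulator controls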;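 also: 0% = DMSO wells given calcium and 100% = 1 mM EGTA wells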
# Myeloid diff 2: myeloid differentiation induction; ER-HoxA9 myeloid progenitors, lysozyme-GFP differentiation, flow cytometry; calls only at 10 µM; 1% of 360,000 active; AID 624256;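 active = normalized GFP-positive differentiation at or above the plate's own cutoff, the solvent-only control mean plus 3 SD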;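 also: cells exposed to compound for four days before flow analysis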
# NR3A LBD binder: modulates the human NR3A ligand-binding domain | 2.5% of 340,000 active | Tm shift relative to glycine control, % at 25 µM | NR3A LBD differential scanning fluorimetry, Tm shift; 0% = protein alone, 100% = glycine-bound protein;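 active = melting temperature shift of at least 10% of the positive control shift, at one fixed dose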
# FAS-TE inh: blocks the thioesterase domain of human fatty acid synthase; AID 602261; P49327; recombinant FAS-TE, OMFH fluorogenic substrate, fluorescence endpoint; 0.67% of 360,000 active; inhibition, % at 15 µM;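 active = compounds whose normalised, plate-corrected inhibition of enzyme fluorescence in the single-dose primary screen is 50% or more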;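 also: 0% = DMSO with enzyme and 100% = substrate without enzyme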
# rCAG bind conf: r(CAG) RNA repeat binding, confirmation; shares compounds with rCAG RNA binder; TO-PRO-1 dye displacement fluorescence; inhibition, % at 3 µM; 70% of 4,300 active;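 active = inhibition above a per-plate cutoff, the mean inhibition of sample wells plus 3 SD, cut at about 35% in these data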;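 also: loss of TO-PRO-1 fluorescence as compound displaces dye from 1x1 AA loop RNA; 0% = DMSO only wells and 100% = 100 µM mitoxantrone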
# dCAG dye counter: DNA CAG dye complex inhibition counter-screen | d(CAG) DNA oligo TO-PRO-1 dye displacement, fluorescence | shares compounds with rCAG RNA binder | inhibition, % at 3 µM | 94% of 4,300 active;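 active = inhibition above its plate's cutoff, the mean test-well inhibition plus 3 SD, cut at about 4.8% in these data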;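 also: 0% = DNA dye mix with DMSO and 100% = 100 µM mitoxantrone; hits displace the dye from DNA and so lower well fluorescence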
# dCAG dye DR: disrupts DNA CAG TO-PRO-1 complex in dose response. shares compounds with rCAG RNA binder. DNA CAG/GTC duplex TO-PRO-1 dye displacement fluorescence. IC50, µM. 20% of 250 active; in the data active = IC50 below about 10 µM
# An asterisk follows results filed as active; i = inactive; ? = inconclusive; · = not tested or not shown. A selection: hits, their analogues and other compounds. The true share with any hit is near 5.7%.
SMILES,rCAG RNA binder,MPTP inh,Myeloid diff 2,NR3A LBD binder,FAS-TE inh,rCAG bind conf,dCAG dye counter,others
CCOC(=O)CC(=O)CSc1nc2c(sc(=S)n2-c2ccccc2)c(=O)[nH]1,41*,0,i,-2,-1,21,5.8*,
CC(=O)NC(Cc1c[nH]c2ccccc12)C(=O)NCc1ccc2c(c1)OCO2 (configuration not stated),2,0,i,0,-4,·,·,
COc1ccc(CNS(=O)(=O)c2c(C(=O)N3CCCCCC3)c(C)n(C)c2C)cc1,-6,-2,i,-3,-4,·,·,
COc1ccc(-n2c(SCC(=O)Nc3ccc4cn[nH]c4c3)nnc2-c2ccccc2)cc1,12,·,·,·,·,·,·,
COC(=O)c1sc(NC(=O)C2CCCCC2C(=O)O)c(C(=O)OC)c1C (configuration not stated),39*,-10,i,0,-5,44*,9.0*,
O=C(NC(=S)Nc1ccc(Cl)c(C(=O)O)c1)c1ccc(OCc2ccccc2)cc1,68*,3,i,2,-39,62*,25*,
Cc1cc(N2CCNC[C@H]2C)ccc1N1CCN(Cc2ccccc2)[C@H](C)C1,6,·,·,·,·,·,·,
O=C(O)COc1ccccc1/C=C1\SC(=O)N(Cc2ccc(F)cc2)C1=O,37*,-1,i,1,2,39*,5.0*,
COc1cc(C)ccc1S(=O)(=O)NC(=O)C1(C)CCN1C(=O)C1(c2ccc(Cl)cc2)CCC1 (configuration not stated),42*,0,i,·,-10,30,5.4*,
COCC(=O)Nc1sc2c(c1C(=O)OC)CCCC2,4,1,i,-1,7,·,·,
Cc1ccc(S(=O)(=O)Nc2ccc3c(c2)C(=O)c2ccccc2-3)cc1,37*,1,i,·,32,31,7.0*,
O=c1nc2ccc(Cl)cn2c2ccc(S(=O)(=O)N3CCCCC3)cc12,41*,-1,i,-1,5,8,4.4*,
CCCCN1C(=O)c2ccc(C(=O)Nc3cccc(C)c3C)cc2C1=O,-3,0,i,0,1,·,·,
COC(=O)[C@]12C[C@H](CC(=O)NCc3cccc(C(F)(F)F)c3)C(=O)N(CCc3ccc(OC)c(OC)c3)C1=C[C@H](C(C)C)O[C@@H]2C1CC1,1,·,·,·,·,·,·,
COc1ccc(-n2c(SCC(=O)NC3CCCCCC3)nnc2-c2ccncc2)cc1,3,·,·,·,·,·,·,
O=c1cc(-c2ccccc2)oc2cc(O)c(O)c(O)c12,38*,·,i,-17,11,34,14*,
O=C(CSc1ccccc1)Nc1nc2ccccc2[nH]1,3,1,i,-3,-4,·,·,
CCc1nnc(NS(=O)(=O)c2ccc(N/C=C\C(=O)c3ccc4ccccc4c3)cc2)s1,71*,10,i,14*,12,86*,61*,
O=[N+]([O-])c1ccccc1S(=O)(=O)N1CCN(Cc2ccc3c(c2)OCO3)CC1,2,-2,i,1,20,·,·,
O=[N+]([O-])c1ccc(/C=N/N=C/c2ccc([N+](=O)[O-])o2)o1,1,0,?,2,-8,·,·,
COC(=O)CSc1nnc(-c2ccc(NS(=O)(=O)c3ccc(Cl)s3)cc2)o1,39*,·,·,·,·,29,5.8*,
Cc1ccc(-n2ncc3c2CCCC3NC(=O)c2ccoc2)cc1C (configuration not stated),-1,1,i,1,0,·,·,
O=C(c1ccc2c(=O)n3c(nc2c1)CCCCC3)N1CCN(c2ccc(F)cc2)CC1,-5,0,i,0,17,·,·,
Cc1ccc2nc(-c3ccc(NC(=S)NC(=O)C(C)C)cc3)sc2c1,3,2,i,-5,4,·,·,
COC(=O)C1=C(O)/C(=C\c2ccc(CNC(=O)C(=O)Nc3ccc(C)cc3)o2)N=C1C,20,5,i,-2,-1,·,·,
